The source of these data is article PMC7862700, “An all-to-all approach to the identification of sequence-specific readers for epigenetic DNA modifications on cytosine”.

Holding throughout (test): DAPPL (digital affinity profiling via proximity ligation, sequencing); 10 mM Tris-HCl pH 7.5, 50 mM NaCl, 1 mM DTT, 4% glycerol, room temperature, 30 min; GST-TFs on glutathione beads, 16-mer random dsDNA library, 0.1% formaldehyde crosslink after washing; high values mean tight binding
The target of one assay is T1, FEV (Homo sapiens, UniProt Q99581 1-238).
T1 sequence: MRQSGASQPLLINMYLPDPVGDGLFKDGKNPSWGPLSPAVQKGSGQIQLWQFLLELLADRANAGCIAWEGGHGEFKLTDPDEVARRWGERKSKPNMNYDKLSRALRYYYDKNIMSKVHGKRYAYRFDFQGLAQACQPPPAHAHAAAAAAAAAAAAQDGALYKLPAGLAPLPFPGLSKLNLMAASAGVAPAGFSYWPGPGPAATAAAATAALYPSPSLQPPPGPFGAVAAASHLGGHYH
As to conditions: protein: recombinant; tags: N-terminal GST; dsDNA, one strand shown. An outline of the steps: (§1)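 Binding signal is each hexamer's read frequency for a factor divided by its frequency in the tag-only sample. The factors were GST-fused human transcription factors from yeast, captured on glutathione beads, DNA-barcoded and pooled with that sample. Pools were incubated with 200 nmole of a random double-stranded 16-mer DNA library in Tris/NaCl/DTT/glycerol buffer at room temperature for 30 min, then washed, crosslinked with 0.1% formaldehyde, proximity-ligated with BsaI/T4 ligase (1 h, 37 °C), PCR-amplified and sequenced on an Illumina NextSeq500.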

Another assay deals with ETV5 (Homo sapiens, UniProt P41161 1-510). The settings on record: protein: recombinant; tags: N-terminal GST; dsDNA, one strand shown. An outline of the steps:
as §1

The next assay concerns the target HSF1 (Homo sapiens, UniProt Q00613 1-529). The settings on record: protein: recombinant; tags: N-terminal GST; chain copies: 3; dsDNA, one strand shown. An outline of the steps:
as §1

Another assay has as its target T2, SPIC (Homo sapiens, UniProt Q8N5J4 1-248).
T2 sequence: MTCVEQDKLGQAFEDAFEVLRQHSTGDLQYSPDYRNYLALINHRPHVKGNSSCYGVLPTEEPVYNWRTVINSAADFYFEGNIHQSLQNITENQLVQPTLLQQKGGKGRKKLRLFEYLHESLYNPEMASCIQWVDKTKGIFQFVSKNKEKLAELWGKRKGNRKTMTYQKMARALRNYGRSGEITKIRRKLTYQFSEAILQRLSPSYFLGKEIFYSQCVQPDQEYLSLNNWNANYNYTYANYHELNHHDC
The settings on record: protein: recombinant; tags: N-terminal GST; dsDNA, one strand shown. An outline of the steps:
as §1

The next assay addresses ELF4 (Homo sapiens, UniProt Q99607 1-663). As to conditions: protein: recombinant; tags: N-terminal GST; dsDNA, one strand shown. An outline of the steps: as §1
Another assay deals with T3, ELK4 (Homo sapiens, UniProt P28324-2 1-405).
T3 sequence: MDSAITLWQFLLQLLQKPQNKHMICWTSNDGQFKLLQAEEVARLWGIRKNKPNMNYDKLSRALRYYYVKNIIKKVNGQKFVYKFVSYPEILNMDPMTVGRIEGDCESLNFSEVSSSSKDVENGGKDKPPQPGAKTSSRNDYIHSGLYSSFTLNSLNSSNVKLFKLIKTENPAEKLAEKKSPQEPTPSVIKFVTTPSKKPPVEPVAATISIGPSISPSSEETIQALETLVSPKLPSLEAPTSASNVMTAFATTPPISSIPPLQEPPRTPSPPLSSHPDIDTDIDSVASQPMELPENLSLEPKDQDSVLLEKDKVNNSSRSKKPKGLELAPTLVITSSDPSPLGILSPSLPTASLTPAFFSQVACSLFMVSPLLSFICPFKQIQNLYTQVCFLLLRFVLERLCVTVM
The settings on record: protein: recombinant; tags: N-terminal GST; dsDNA, one strand shown. An outline of the steps:
as §1

Another assay addresses T4, ETV2 (Homo sapiens, UniProt O00321 1-342).
T4 sequence: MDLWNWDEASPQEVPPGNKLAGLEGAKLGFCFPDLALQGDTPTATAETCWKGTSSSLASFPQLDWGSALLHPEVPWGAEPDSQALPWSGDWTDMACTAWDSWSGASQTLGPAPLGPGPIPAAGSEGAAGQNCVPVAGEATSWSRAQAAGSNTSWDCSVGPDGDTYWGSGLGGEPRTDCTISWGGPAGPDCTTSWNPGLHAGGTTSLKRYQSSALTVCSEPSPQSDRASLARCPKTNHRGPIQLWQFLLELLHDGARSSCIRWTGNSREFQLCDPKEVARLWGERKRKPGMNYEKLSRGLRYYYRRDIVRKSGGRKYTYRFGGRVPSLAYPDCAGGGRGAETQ
As to conditions: protein: recombinant; tags: N-terminal GST; dsDNA, one strand shown. An outline of the steps:
as §1

The target of a further assay is T5, ELF3 (Homo sapiens, UniProt P78545 1-371).
T5 sequence: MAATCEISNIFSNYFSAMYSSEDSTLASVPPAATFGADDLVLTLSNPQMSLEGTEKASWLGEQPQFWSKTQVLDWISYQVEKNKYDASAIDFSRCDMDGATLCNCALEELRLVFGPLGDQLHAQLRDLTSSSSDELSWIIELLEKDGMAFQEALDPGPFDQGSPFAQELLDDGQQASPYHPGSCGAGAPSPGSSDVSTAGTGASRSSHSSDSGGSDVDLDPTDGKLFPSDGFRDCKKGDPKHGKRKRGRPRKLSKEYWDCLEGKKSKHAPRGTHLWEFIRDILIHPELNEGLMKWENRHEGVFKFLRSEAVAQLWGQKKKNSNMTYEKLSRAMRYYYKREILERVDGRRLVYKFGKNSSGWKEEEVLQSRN
As to conditions: protein: recombinant; tags: N-terminal GST; dsDNA, one strand shown. An outline of the steps: as §1

In a further assay the target is CRX (Homo sapiens, UniProt O43186 1-299). As to conditions: protein: recombinant; tags: N-terminal GST; dsDNA, one strand shown. An outline of the steps:
as §1

For a further assay, the target named is ETV1 (Homo sapiens, UniProt P50549 1-477). The settings on record: protein: recombinant; tags: N-terminal GST; dsDNA, one strand shown. An outline of the steps: as §1
ETV1, sequence (P50549 whole entry): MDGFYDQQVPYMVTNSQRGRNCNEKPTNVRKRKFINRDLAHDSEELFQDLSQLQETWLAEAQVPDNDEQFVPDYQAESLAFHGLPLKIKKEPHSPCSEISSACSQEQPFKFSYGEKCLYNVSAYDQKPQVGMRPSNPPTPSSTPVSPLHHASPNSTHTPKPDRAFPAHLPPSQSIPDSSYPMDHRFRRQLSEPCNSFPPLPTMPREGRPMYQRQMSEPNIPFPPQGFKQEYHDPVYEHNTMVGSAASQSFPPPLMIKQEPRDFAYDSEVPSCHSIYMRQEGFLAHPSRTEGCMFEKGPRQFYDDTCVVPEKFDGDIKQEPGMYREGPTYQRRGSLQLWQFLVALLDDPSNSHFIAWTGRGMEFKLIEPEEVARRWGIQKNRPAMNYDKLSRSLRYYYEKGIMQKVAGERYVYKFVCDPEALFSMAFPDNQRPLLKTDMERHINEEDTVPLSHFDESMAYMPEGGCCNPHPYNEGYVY
A further assay addresses T6, ERF (Homo sapiens, UniProt P50548 1-548).
T6 sequence: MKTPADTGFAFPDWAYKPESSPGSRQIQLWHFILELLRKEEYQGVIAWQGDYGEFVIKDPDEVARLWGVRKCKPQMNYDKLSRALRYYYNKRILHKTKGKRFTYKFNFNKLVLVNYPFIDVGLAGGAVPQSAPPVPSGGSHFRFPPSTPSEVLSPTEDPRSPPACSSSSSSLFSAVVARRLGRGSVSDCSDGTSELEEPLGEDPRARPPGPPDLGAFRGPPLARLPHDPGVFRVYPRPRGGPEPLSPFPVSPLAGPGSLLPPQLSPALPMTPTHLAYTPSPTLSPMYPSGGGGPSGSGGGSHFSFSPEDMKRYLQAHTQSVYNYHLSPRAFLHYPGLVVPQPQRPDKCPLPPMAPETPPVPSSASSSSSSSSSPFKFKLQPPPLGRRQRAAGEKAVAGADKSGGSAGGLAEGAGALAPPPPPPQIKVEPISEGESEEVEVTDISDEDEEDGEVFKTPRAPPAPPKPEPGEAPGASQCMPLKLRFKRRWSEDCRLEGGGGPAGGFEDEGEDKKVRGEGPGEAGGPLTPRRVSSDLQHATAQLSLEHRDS
The settings on record: protein: recombinant; tags: N-terminal GST; dsDNA, one strand shown. An outline of the steps: as §1

The next assay concerns the target T7, ETV3L (Homo sapiens, UniProt Q6ZN32 1-361).
T7 sequence: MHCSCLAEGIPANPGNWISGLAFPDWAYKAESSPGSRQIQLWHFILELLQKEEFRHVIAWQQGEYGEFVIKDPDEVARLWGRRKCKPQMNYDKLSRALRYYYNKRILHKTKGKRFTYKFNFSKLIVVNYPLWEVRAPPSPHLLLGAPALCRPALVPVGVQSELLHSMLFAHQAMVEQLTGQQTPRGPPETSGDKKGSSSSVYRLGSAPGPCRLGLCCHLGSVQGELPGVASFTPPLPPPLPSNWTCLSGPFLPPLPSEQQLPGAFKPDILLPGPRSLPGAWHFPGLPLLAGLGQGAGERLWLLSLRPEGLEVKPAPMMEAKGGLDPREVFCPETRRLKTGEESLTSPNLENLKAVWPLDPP
As to conditions: protein: recombinant; tags: N-terminal GST; dsDNA, one strand shown. An outline of the steps:
as §1

Another assay has as its target T8, ETS2 (Homo sapiens, UniProt P15036 1-469).
T8 sequence: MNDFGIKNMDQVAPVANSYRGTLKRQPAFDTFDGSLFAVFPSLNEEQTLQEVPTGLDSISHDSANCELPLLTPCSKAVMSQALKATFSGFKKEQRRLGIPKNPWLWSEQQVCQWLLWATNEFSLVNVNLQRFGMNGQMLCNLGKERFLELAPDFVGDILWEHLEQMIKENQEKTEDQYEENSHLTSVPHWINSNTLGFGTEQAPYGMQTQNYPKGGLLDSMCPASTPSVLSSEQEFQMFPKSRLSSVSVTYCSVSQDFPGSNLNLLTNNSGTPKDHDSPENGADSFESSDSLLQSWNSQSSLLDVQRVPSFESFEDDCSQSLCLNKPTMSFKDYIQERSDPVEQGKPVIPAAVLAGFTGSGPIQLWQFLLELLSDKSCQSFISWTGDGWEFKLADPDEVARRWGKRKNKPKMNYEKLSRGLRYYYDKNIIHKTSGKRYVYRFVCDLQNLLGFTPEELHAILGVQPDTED
As to conditions: protein: recombinant; tags: N-terminal GST; dsDNA, one strand shown. An outline of the steps: as §1

A further assay has as its target T9, SPDEF (Homo sapiens, UniProt O95238 1-335).
T9 sequence: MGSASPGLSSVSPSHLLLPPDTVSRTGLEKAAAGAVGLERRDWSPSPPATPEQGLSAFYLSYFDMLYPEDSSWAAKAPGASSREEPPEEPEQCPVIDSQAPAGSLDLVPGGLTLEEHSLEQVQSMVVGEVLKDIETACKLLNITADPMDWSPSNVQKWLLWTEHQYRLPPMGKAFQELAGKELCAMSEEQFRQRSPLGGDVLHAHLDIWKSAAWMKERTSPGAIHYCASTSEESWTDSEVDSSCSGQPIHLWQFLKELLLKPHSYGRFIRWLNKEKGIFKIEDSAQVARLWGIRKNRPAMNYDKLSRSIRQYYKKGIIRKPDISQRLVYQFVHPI
The settings on record: protein: recombinant; tags: N-terminal GST; dsDNA, one strand shown. An outline of the steps: as §1

Another assay has as its target T10, ETV7 (Homo sapiens, UniProt Q9Y603 1-341).
T10 sequence: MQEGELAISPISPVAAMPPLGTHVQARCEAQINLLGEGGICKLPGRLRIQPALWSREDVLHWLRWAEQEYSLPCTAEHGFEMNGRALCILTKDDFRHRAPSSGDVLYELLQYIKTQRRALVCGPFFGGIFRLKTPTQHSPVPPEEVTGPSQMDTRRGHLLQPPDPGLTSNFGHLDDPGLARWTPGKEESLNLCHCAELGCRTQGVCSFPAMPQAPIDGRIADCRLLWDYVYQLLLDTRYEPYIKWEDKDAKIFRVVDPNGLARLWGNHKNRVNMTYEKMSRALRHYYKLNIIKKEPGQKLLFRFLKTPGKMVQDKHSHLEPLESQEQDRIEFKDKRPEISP
The settings on record: protein: recombinant; tags: N-terminal GST; dsDNA, one strand shown. An outline of the steps: as §1

The target of the next assay is T11, ELF5 (Homo sapiens, UniProt Q9UKW6-2 1-255).
T11 sequence: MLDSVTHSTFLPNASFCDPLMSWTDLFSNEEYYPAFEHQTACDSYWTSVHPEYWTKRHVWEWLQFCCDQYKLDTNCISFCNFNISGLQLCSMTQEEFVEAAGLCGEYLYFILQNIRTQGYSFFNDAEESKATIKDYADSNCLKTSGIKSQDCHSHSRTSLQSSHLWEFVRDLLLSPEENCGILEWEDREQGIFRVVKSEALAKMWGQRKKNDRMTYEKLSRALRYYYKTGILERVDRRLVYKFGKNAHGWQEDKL
The settings on record: protein: recombinant; tags: N-terminal GST; dsDNA, one strand shown. An outline of the steps:
as §1

A further assay concerns the target T12, ETV3 (Homo sapiens, UniProt P41162-2 1-143).
T12 sequence: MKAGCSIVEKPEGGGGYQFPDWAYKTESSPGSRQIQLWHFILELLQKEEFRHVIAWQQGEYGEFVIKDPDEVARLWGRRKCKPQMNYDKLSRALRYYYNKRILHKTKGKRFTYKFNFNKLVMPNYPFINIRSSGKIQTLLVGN
As to conditions: protein: recombinant; tags: N-terminal GST; dsDNA, one strand shown. An outline of the steps: as §1

In the next assay the target is ETV6 (Homo sapiens, UniProt P41212 1-452). The settings on record: protein: recombinant; tags: N-terminal GST; dsDNA, one strand shown. An outline of the steps:
as §1

ETV6, sequence (P41212 whole entry): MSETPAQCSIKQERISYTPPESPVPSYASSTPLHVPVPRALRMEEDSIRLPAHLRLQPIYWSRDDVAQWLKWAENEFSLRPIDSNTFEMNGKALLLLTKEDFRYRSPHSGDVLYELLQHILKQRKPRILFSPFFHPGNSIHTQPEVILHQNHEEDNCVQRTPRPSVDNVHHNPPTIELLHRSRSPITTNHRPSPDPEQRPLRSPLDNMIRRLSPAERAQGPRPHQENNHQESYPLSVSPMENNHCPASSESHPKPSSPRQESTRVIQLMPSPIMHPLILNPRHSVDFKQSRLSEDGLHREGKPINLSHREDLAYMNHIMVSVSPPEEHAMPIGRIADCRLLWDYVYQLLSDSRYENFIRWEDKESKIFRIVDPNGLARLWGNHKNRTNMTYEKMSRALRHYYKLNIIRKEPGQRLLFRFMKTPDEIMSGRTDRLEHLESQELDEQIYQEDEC
ELF4, sequence (Q99607 whole entry): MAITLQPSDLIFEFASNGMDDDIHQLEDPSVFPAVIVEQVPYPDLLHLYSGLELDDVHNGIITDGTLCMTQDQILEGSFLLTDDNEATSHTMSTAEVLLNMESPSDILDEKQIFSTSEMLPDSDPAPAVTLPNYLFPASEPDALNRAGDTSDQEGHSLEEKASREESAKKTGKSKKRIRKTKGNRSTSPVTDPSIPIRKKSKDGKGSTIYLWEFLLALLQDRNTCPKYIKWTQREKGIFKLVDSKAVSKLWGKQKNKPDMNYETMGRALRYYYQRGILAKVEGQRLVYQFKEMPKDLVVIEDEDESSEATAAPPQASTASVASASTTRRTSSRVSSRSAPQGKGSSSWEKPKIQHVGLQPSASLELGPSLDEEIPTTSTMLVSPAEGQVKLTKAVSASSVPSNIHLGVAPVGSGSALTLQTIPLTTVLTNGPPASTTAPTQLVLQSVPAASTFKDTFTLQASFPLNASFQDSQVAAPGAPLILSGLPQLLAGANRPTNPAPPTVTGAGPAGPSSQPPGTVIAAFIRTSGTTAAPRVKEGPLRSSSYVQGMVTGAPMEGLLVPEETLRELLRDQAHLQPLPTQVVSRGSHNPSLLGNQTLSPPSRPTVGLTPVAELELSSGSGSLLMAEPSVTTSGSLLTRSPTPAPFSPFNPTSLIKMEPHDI
CRX, sequence (O43186 whole entry): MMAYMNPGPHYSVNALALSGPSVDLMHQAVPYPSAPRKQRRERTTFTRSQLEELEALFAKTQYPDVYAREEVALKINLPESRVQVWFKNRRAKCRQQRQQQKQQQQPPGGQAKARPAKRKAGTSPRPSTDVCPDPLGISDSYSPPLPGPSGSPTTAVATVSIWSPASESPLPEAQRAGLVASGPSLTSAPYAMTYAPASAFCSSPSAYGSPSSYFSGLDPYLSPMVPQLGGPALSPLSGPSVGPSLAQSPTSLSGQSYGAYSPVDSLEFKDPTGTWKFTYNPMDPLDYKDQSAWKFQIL
HSF1, sequence (Q00613 whole entry): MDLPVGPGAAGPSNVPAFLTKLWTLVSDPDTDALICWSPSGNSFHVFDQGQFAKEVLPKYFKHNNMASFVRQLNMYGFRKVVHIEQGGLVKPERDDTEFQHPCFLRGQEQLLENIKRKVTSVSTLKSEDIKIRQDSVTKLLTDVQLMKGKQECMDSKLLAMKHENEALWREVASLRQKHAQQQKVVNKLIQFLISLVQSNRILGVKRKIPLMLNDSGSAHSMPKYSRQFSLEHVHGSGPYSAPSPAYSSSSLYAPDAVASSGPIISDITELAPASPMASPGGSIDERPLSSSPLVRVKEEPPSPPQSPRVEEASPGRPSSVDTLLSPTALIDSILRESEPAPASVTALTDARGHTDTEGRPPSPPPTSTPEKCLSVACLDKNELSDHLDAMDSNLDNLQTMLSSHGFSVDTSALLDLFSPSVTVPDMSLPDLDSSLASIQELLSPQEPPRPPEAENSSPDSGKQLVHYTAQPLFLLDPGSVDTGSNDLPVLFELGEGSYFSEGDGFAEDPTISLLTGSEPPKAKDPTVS
ETV5, sequence (P41161 whole entry): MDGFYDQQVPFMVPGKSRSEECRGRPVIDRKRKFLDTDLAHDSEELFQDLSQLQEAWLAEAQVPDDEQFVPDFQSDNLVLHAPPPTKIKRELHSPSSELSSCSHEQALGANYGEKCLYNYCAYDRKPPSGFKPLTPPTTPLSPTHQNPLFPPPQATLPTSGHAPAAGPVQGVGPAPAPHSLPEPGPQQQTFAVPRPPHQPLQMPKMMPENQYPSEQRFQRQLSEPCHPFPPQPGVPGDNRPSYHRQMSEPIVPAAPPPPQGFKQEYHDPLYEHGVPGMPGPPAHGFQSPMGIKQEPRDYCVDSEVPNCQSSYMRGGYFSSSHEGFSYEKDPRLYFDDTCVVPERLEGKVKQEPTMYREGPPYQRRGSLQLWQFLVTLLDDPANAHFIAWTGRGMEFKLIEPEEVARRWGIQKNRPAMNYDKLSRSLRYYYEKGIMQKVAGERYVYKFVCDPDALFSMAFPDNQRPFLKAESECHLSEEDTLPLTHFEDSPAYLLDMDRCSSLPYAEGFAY

Regarding AATTAA, the binding signal with FEV is 1.14 fold enrichment (6-mer frequency, TF over GST control); with ETV5, 1.29 fold enrichment (6-mer frequency, TF over GST control); with HSF1 it was 1.74 fold enrichment (6-mer frequency, TF over GST control); with SPIC, 1.24 fold enrichment (6-mer frequency, TF over GST control); with ELF4 it was 1.26 fold enrichment (6-mer frequency, TF over GST control); with ELK4 it was 1.26 fold enrichment (6-mer frequency, TF over GST control). Besides, the binding signal is 1.2 fold enrichment (6-mer frequency, TF over GST control) with ETV2; 1.24 fold enrichment (6-mer frequency, TF over GST control) in the assay with ELF3; 2.5 fold enrichment (6-mer frequency, TF over GST control) with CRX; 1.26 fold enrichment (6-mer frequency, TF over GST control) with ETV1; 1.31 fold enrichment (6-mer frequency, TF over GST control) with ERF; 1.2 fold enrichment (6-mer frequency, TF over GST control) in the assay with ETV3L. In addition, the binding signal was 1.24 fold enrichment (6-mer frequency, TF over GST control) with ETS2; 1.17 fold enrichment (6-mer frequency, TF over GST control) with SPDEF; 1.2 fold enrichment (6-mer frequency, TF over GST control) in the assay with ETV7; 1.23 fold enrichment (6-mer frequency, TF over GST control) with ELF5; 1.25 fold enrichment (6-mer frequency, TF over GST control) in the assay with ETV3; 1.32 fold enrichment (6-mer frequency, TF over GST control) with ETV6.
